Experimental findings from PubChem BioAssay (NCI) are described below.

Compounds without any hit were thinned out: in the full panel of roughly 83,000, 20% have a hit.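 Interpretation: 100, growth as untreated; towards 0, rising growth inhibition; 0, no net growth; 0 to -100, cell death. Compounds scoring below 10 were considered active.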 Unmarked numbers belong to inactive results. The source made the active and inactive calls.

Among the test systems are DU-145 prostate; MALME-3M melanoma; MDA-MB-231 breast; RXF 393 renal; SF-268 CNS; SF-295 CNS; SF-539 CNS; UACC-257 melanoma; M14 melanoma; HCT-15 colon; HT29 colon; SNB-75 CNS; SNB-19 CNS; U251 CNS; PC-3 prostate; UACC-62 melanoma; LOX IMVI melanoma; SK-MEL-28 melanoma; K-562 leukemia; SK-MEL-5 melanoma.
Assay in all cases: NCI-60 one-dose screen, 48 h (100 = growth as untreated, 0 = no growth, -100 = all killed)
Holding throughout (conditions): 10 µM unless noted

`CCN1CCN(c2nc(NCCCNc3ccnc4cc(Cl)ccc34)c3ccccc3n2)CC1`: the growth with DU-145 prostate was 39.5%; in the test on MALME-3M melanoma, -73.5% (active); in the test with MDA-MB-231 breast, -10.8% (active); with RXF 393 renal it was 5.38% (active); with SF-268 CNS, 55.1%; with SF-295 CNS, 22.7%. Also, the growth with SF-539 CNS was -74.4% (active); with UACC-257 melanoma, -82.8% (active); in the test with M14 melanoma, -87% (active); with HCT-15 colon, 25.8%; in the test on HT29 colon, -16% (active); in the test on SNB-75 CNS, 57%. Further, the growth is 16.5% in the test with SNB-19 CNS; -26.7% (active) in the test on U251 CNS; 37% with PC-3 prostate; -75.6% (active) in the test on UACC-62 melanoma; -69.3% (active) in the test with LOX IMVI melanoma; -66.4% (active) in the test with SK-MEL-28 melanoma.
For the compound `O=c1ccccc(-c2ccc(-c3ccco3)cc2)c1O`, the growth with DU-145 prostate is 19.7%; in the test on MALME-3M melanoma it was 15.1%; with MDA-MB-231 breast it was 40.2%; in the test on RXF 393 renal, 43.9%; in the test with SF-268 CNS, 11%; in the test with SF-295 CNS, 20.5%. Besides, the growth was -2.44% (active) in the test with SF-539 CNS; 0.169% (active) with UACC-257 melanoma; -2.99% (active) with M14 melanoma; 29% in the test on HCT-15 colon; 24.9% in the test with HT29 colon; 38.8% in the test on SNB-75 CNS. In addition, the growth with SNB-19 CNS was 19.3%; with U251 CNS, 8.2% (active); in the test with PC-3 prostate, 32%; in the test with UACC-62 melanoma, -42.3% (active); in the test on LOX IMVI melanoma it was 8.59% (active); with SK-MEL-28 melanoma, 30.7%.
Consider `CC1C(/C=N/Nc2ccccc2)C(C#N)(C#N)C1(C#N)C#N` (centres undefined), for which the growth is 89.7% with DU-145 prostate; 99.2% with MALME-3M melanoma; 70.1% in the test on MDA-MB-231 breast; 105% with RXF 393 renal; 75.4% in the test on SF-268 CNS; 70.9% with SF-295 CNS. In addition, the growth is 102% with SF-539 CNS; 98.6% with UACC-257 melanoma; 33.2% in the test on M14 melanoma; 69.2% in the test on HCT-15 colon; 97.6% in the test on HT29 colon; 71.7% in the test on SNB-75 CNS. For the same compound, the growth in the test on SNB-19 CNS is 98.6%; in the test on U251 CNS, 101%; in the test with PC-3 prostate, 65.9%; in the test on UACC-62 melanoma, 5.25% (active); in the test with LOX IMVI melanoma it was 38.7%; in the test with SK-MEL-28 melanoma, 100%.
As for `CN(C)c1ccc(N=Nc2ccc(Br)cn2)c(O)c1`, the growth was 24.7% in the test on DU-145 prostate; 17.8% in the test on MALME-3M melanoma; 34.1% with MDA-MB-231 breast; 55.5% in the test on RXF 393 renal; 16.8% in the test with SF-268 CNS; 17.4% in the test on SF-295 CNS. For the same compound, the growth with SF-539 CNS is -10.2% (active); with UACC-257 melanoma it was -11.5% (active); in the test with M14 melanoma, -1.74% (active); with HCT-15 colon it was 28.3%; in the test on HT29 colon it was 21.9%; with SNB-75 CNS, 39.1%. For the same compound, the growth in the test on SNB-19 CNS was 19.6%; with U251 CNS, 11.4%; with PC-3 prostate, 33.3%; in the test on UACC-62 melanoma, -45.3% (active); with LOX IMVI melanoma, 6.61% (active); in the test on SK-MEL-28 melanoma, 29.9%.
For `CCOc1nc(-c2ccccc2)cc2c(O)c(C(=O)O)[nH]c(=O)c12`, the growth in the test with DU-145 prostate is 101%; in the test with K-562 leukemia, 112%; in the test on MDA-MB-231 breast it was 104%; in the test on RXF 393 renal it was -10.5% (active); in the test on SF-268 CNS, 99.2%; with SF-295 CNS, 104%. Further, the growth with SF-539 CNS is 94.6%; in the test with UACC-257 melanoma, 60.7%; in the test on M14 melanoma, 102%; in the test with HCT-15 colon, 106%; in the test with HT29 colon, 104%; with SNB-75 CNS it was 81.3%. Also, the growth was 94.3% in the test on SNB-19 CNS; 104% in the test with U251 CNS; 90.6% with SK-MEL-5 melanoma; 110% with UACC-62 melanoma; 95.2% with LOX IMVI melanoma; 138% in the test with SK-MEL-28 melanoma.
On to `N#Cc1nnn(-c2ccc(S(N)(=O)=O)cc2)c1NCC(=O)c1ccccc1`, for which the growth in the test on DU-145 prostate is 106%; with MALME-3M melanoma, 96.4%; with MDA-MB-231 breast, 95.1%; in the test with RXF 393 renal, 113%; with SF-268 CNS, 93.6%; in the test on SF-295 CNS, 100%. The growth in the test with SF-539 CNS was 116%; with UACC-257 melanoma it was 88.4%; in the test with M14 melanoma, 97.5%; in the test on HCT-15 colon, 98.3%; with HT29 colon, 95.5%; in the test with SNB-75 CNS, 80%. The growth with SNB-19 CNS was 92.2%; in the test with U251 CNS, 93.6%; with PC-3 prostate, 84.1%; in the test on UACC-62 melanoma, 96%; with LOX IMVI melanoma, 94.1%; in the test with SK-MEL-28 melanoma, 111%.
As to `CCCCC/C(C=C(C#N)C#N)=C/c1ccccc1`, the growth with DU-145 prostate is 71.3%; with K-562 leukemia, 42.2%; in the test with MALME-3M melanoma it was 95.4%; with MDA-MB-231 breast it was 77.7%; with SF-268 CNS it was 81.7%; in the test on SF-295 CNS, 84.4%. The growth is 92.3% in the test on SF-539 CNS; 54% in the test on UACC-257 melanoma; 73% with M14 melanoma; 47% in the test with HCT-15 colon; 37% with HT29 colon; 96.6% in the test on SNB-75 CNS. For the same compound, the growth with SNB-19 CNS is 67.1%; in the test with U251 CNS, 34.2%; in the test on SK-MEL-5 melanoma, 71%; with UACC-62 melanoma it was 48.9%; with LOX IMVI melanoma it was 2.03% (active); with SK-MEL-28 melanoma, 84%.
Regarding `COc1ccc(Nc2c3c4c(cccc4[nH]c2=O)C(=O)c2ccccc2-3)cc1`, the growth was -20.9% (active) with DU-145 prostate; -19% (active) with K-562 leukemia; 41.1% with MALME-3M melanoma; -20.5% (active) in the test on MDA-MB-231 breast; 21.4% with SF-268 CNS; -52.4% (active) with SF-295 CNS. Further, the growth was -31.3% (active) in the test on SF-539 CNS; 64.1% in the test with UACC-257 melanoma; 11.7% in the test on M14 melanoma; -4.37% (active) with HCT-15 colon; -32.1% (active) with HT29 colon; 0.39% (active) in the test with SNB-75 CNS. Further, the growth was 25.8% in the test with SNB-19 CNS; 3.3% (active) with U251 CNS; -42.3% (active) in the test with SK-MEL-5 melanoma; 38.3% in the test on UACC-62 melanoma; 23.9% in the test with LOX IMVI melanoma; 71.1% in the test on SK-MEL-28 melanoma.
